High-throughput results from PubChem BioAssay.
TRb-SRC2 inh – TRbeta-SRC2 interaction inhibition | 280,000 compounds, 0.065% hits | Potency, µM (doses to about 106 µM), most hits filed as inhibitors | P10828 | TRbeta-SRC2 peptide binding, fluorescence polarization; receptor liganded with 1 µM T3; also: nearly all actives have a fitted effect of over 50% in size
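Assay buffer: 20 mM Tris-HCl, 100 mM NaCl, 10% glycerol, 1 mM EDTA, 0.01% NP-40, 1 mM DTT, 1 uM T3, 5% DMSO; TRb LBD 0.6 uM, Texas Red SRC2 20 nM; FP after 5 hr.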
RGS12 GoLoco inh – RGS12 GoLoco-Gai1 interaction inhibition. AID 880. Potency, µM (highest dose often 61.6 µM), hits mostly inhibitors. Gai1:RGS12 GoLoco peptide FP, rhodamine, 10 min. 230,000 compounds, 0.44% hits. P63096; active = well fitted inhibition curve with a large enough effect, not every such curve was filed as active; inactive = no such curve, though single readings can be large or run the other way; also: nearly all actives have a fitted effect of over 30% in size
Target sequence (P63096 whole entry, looked up): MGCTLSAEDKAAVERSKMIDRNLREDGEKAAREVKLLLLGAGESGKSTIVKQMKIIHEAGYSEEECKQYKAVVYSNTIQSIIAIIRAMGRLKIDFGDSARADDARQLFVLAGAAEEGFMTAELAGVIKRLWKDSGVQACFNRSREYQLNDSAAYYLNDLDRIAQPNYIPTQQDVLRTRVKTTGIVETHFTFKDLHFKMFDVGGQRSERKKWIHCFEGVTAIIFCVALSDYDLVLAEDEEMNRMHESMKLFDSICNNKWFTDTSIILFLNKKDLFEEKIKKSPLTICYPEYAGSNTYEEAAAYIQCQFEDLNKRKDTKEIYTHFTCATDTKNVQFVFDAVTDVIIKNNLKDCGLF
ERG Ets-DNA blk – ERG Ets/DNA interaction inhibition | P11308 | fluorescence polarization, His-ERG Ets domain / labelled DNA | Potency, µM (highest dose often 76.9 µM), hits mostly inhibitors | 370,000 compounds, 0.028% hits | AID 624246; active = well fitted inhibition curve with a large enough effect in the polarisation, with a control signal flat; inconclusive = small, poorly fitted or top-dose-only effect, or effect the other way, or a change in a side signal; inactive = no such curve, though single readings can be large or run the other way; the % refers to the polarisation;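 also: polarization taken with two DNA probes labelled with fluorescein and Texas red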
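His-tagged ERG Ets domain (1 uM in the protein solution; 300mM KCl, 50mM Tris-HCl, 1mM EDTA, 1mM DTT, pH 7.5) received compound, then a probe mix of 5 nM fluorescein-DNA and 100nM Texas-615-DNA. Fluorescence polarization was read for both dyes.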
Apoferritin bind – candidate novel general anesthetic via apoferritin binding | P02791 | apoferritin/1-aminoanthracene competitive binding, fluorescence | Potency, µM (doses to about 77.5 µM), hits mostly inhibitors | 350,000 compounds, 0.074% hits | AID 485281; also: nearly all actives have a fitted effect of over 20% in size
Target sequence (P02791 2-175 limits assumed): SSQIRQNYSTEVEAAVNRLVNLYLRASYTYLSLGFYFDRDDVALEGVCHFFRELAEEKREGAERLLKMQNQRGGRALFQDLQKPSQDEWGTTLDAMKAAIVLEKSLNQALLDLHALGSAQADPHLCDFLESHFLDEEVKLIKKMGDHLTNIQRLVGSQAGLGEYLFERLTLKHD
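10 uM apoferritin + 50% sat. 1-AMA, PBS; cpd 10 min RT; Ex380/Em535 endpoint; normalized to free probe vs complex; 4-param Hill fit; propofol titration as pos. ctrl.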
TR SRC2 fluor cs – counter-screen for TRb-SRC2 inhibitors: fluorescence interference; TRb/SRC2 Texas Red total fluorescence interference; 280,000 compounds, 0.29% hits; Potency, µM (highest dose often 106 µM); active = well fitted curve in either direction with a large enough effect; inconclusive = small, poorly fitted or top-dose-only effect
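Human TRβ ligand-binding domain (0.6 uM) and Texas Red SRC2 peptide (20 nM) in Tris buffer with 1 uM T3 and 5% DMSO were incubated with pinned compound for 5 hr at ambient temperature. Total fluorescence was computed as S + 2P (555/632 nm).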
Numbers stand for hits; 0 = inactive; ? = inconclusive; - = no result shown; ! = a repeat was not active; [ ] = dose if it differs, or a comment. An excerpt weighted towards active compounds, which were near 0.44% of everything screened. Unless noted, calls follow the shape of the dose curve; as a rule, active = well fitted curve in the direction sought with a large enough effect; inconclusive = small, poorly fitted or top-dose-only effect, or another doubt; inactive = no such curve, though single readings can be large; an effect the other way counts as inactive or inconclusive.

SMILES	TRb-SRC2 inh	RGS12 GoLoco inh	ERG Ets-DNA blk	Apoferritin bind	TR SRC2 fluor cs
CCCCC/C=C\C/C=C\CCCCCCCC(=O)OC	0	-	-	-	0
Cc1cc(Cc2cc(C)c(N)cc2N)c(N)cc1N	-	0[14.2 µM]	-	-	-
CCOc1ccc(NC2SC(=O)N(Cc3ccccc3)C2=O)cc1 (centres undefined)	0	-	0	?	?
O=C(/C=C/Nc1ccccc1F)c1cccs1	0	8.9µM	0	0	0
CCN(CC)c1ccc(C(=C2C=CC(=[N+](CC)Cc3cccc(S(=O)(=O)[O-])c3)C=C2)c2ccc(N(CC)Cc3cccc(S(=O)(=O)O)c3)cc2)cc1	11.2µM	-	-	?	11.2µM[fluorescent]
CCCC(=O)Nc1ccc2c(c1)nc(CN1CCN(C(=O)OCC)CC1)n2C(C)C	0	-	0	0	100µM[quencher]
C[Si]1(C)N[Si](C)(C)N[Si](C)(C)N1	0	-	-	-	0
CC1CCc2nc3ccc(S(=O)(=O)N4CCC(C(=O)NCc5ccccc5Cl)CC4)cc3c(C(=O)O)c2C1 (centres undefined)	0	-	0	0	20µM[quencher]
c1ccc(-c2[nH]ncc2-c2ccnc3ccccc23)nc1	0	-	-	0	0
Oc1ccc(N=Cc2ccc(O)c(O)c2)cc1	0	16µM	0	0	0
Cc1ccc(S(=O)(=O)Oc2ccc(N=Nc3ccc(-c4ccc(N=Nc5c(O)ccc6cc(S(=O)(=O)O)cc(S(=O)(=O)O)c56)c(C)c4)cc3C)cc2)cc1	?	0	-	-	0
O=C(/C=C/c1c(C(=O)O)[nH]c2cc(Cl)cc(Cl)c12)Nc1ccccc1	0	0	-	0	0
CN(C)CCCOc1ccc(C(C)(C)c2ccccc2)cc1	0	0	0	15.8µM	0
Cc1c(Cl)cccc1NC(=O)C1CCN(c2ncnc3c2nc2n3CCCCC2)CC1	0	-	0	0	20µM[quencher]
C[N+](C)(C)CCCCCCC(=O)/C=N/O	0	1.8µM	0	0	0
COc1ccc(C2=Nn3c(nnc3-c3ccccc3O)SC2)c(OC)c1	0	-	-	0	0
O=c1/c(=C\c2cc([N+](=O)[O-])cc([N+](=O)[O-])c2O)sc2nc3ccccc3n12	0	0	0	?	44.7µM[quencher]
O=C(O)c1ccc2c(c1)C(=O)OC2=O	0	-	-	-	0
CC1CCC(C(C)C)C(OCC(O)C[N+]2(C)CCCCC2)C1 (centres undefined)	0	0	0	0	0
C[N+]1(C2CCC3CCCC2C3O)CCCC1 (centres undefined)	0	2.8µM	0	0	0
Nc1cc([N+](=O)[O-])ccc1O	0	0	0	0	0.11µM![quencher]
CN(C)CCOc1ccc(C(C)(C)c2ccccc2)cc1	0	0	0	0	0
COc1ccc(OC)c(C2=Nn3c(nnc3-c3ccc(OC)c(OC)c3)SC2)c1	0	-	-	0	0
CCOC(=O)C1CCN(C(=O)c2ccc3c(c2)sc2nc(-c4ccc(C)cc4)cn23)CC1	0	-	0	0	?
